In all, about 66,000 compounds went through this assay and about 960 (1.5%) showed an effect of 50% or more. What follows is part of a selection rich in strong results, with near analogues and random picks from the rest.
System: Trypanosoma brucei
Experiment: Trypanosoma brucei 72 hour study
Format: functional, organism-based
Design: scale not given: in the data most compounds retested in dose-response had high values

Structure (SMILES): CCc1ccc(C(O)CN2CCN(c3cccc(OC)c3)CC2)cc1 (stereo not drawn)
- Percent Effect (30 µM, 30.03 µM): -8.228%

Structure (SMILES): COc1ccc(CN(Cc2c[nH]cn2)CC2CCCO2)c(OC)c1.O=C(O)CC(O)(CC(=O)O)C(=O)O (stereo not drawn)
- Percent Effect (30.3 µM, […]): 4.059%

Structure (SMILES): O=C(c1cc2cc(F)ccc2[nH]1)N1CCC(Nc2cccnn2)CC1
- Percent Effect (30.3 µM, […]): -6.499%

Structure (SMILES): COc1cccc(-c2cc(NCCN(C)C)nc3[nH]ccc23)n1
- Percent Effect (30.3 µM, […]): 96.05%

Structure (SMILES): COc1cc(N2CCO[C@H]3[C@@H](Oc4cccnc4)CC[C@@H]32)ncn1.O=C(O)C(F)(F)F.O=C(O)C(F)(F)F
- Percent Effect (30 µM, 30.03 µM): -15.67%

Structure (SMILES): CN(c1ccncn1)C1CC2(CCN(C(=O)Cc3cccs3)C2)C1 (stereo not drawn)
- Percent Effect (30.3 µM, […]): -10.04%

Structure (SMILES): CCOC(=O)C1CCCN(Cc2c[nH]nc2-c2cc3ccccc3o2)C1 (stereo not drawn)
- Percent Effect (30.3 µM, […]): 15.89%

Structure (SMILES): COCC1N(S(=O)(=O)c2cn(C)cn2)[C@H]2CC[C@]1(O)CC2 (stereo partly drawn)
- Percent Effect (30.3 µM, […]): -23.23%

Structure (SMILES): COc1cc(CNC(C)c2ccc(F)c(F)c2)cc2c1OCCO2.O=C(O)C(=O)O (stereo not drawn)
- Percent Effect (30.3 µM, […]): 100.7%

Structure (SMILES): Nc1ncc(-c2ccc(F)cc2)c(C2CCCNC2)n1 (stereo not drawn)
- Percent Effect (30.3 µM, […]): 1.475%

Structure (SMILES): Cc1noc(C)c1CN1CCn2cc(CN3CCCC3)nc2C1.O=C(O)C(F)(F)F.O=C(O)C(F)(F)F
- Percent Effect (30.3 µM, […]): 0.2362%

Structure (SMILES): Cc1ccc(CN2CCc3ncnc(-c4ccncc4)c3CC2)o1.O=C(O)C(F)(F)F.O=C(O)C(F)(F)F
- Percent Effect (30.3 µM, […]): -37.96%

Structure (SMILES): Nc1ncncc1-c1noc([C@@H]2CCCN2CC2CC2)n1
- Percent Effect (30.3 µM, […]): -4.914%

Structure (SMILES): Nc1ncncc1-c1noc([C@@H]2CCCN2CCCc2ccccc2)n1
- Percent Effect (30.3 µM, […]): 101.5%

Structure (SMILES): Nc1ncncc1-c1noc([C@@H]2CCCN2Cc2cccnc2)n1
- Percent Effect (30.3 µM, […]): -3.258%

Structure (SMILES): O=C(O)C(F)(F)F.O=C(O)C(F)(F)F.c1cncc(-c2nnn3c2COCC(CNC2CCOCC2)C3)c1 (stereo not drawn)
- Percent Effect (30 µM, 30.03 µM): -0.7004%

Structure (SMILES): COc1cccc([C@H]2CN(C(C)=O)[C@@H]3CCN(Cc4ccsc4)C[C@H]23)c1.Cl
- Percent Effect (30.3 µM, […]): 96.3%

Structure (SMILES): CC(=O)N1C[C@@H](c2ccsc2)[C@@H]2CN(Cc3ccccc3)CC[C@@H]21
- Percent Effect (30 µM, 30.03 µM): 3.298%

Structure (SMILES): COc1cccc(CN2CC[C@H]3[C@@H](C2)[C@H](c2ccsc2)CN3C(C)=O)c1
- Percent Effect (30.3 µM, […]): -3.85%

Structure (SMILES): Cc1nnsc1C(=O)N1C[C@H]2CC[C@@H]1CN(c1cnccn1)C2
- Percent Effect (30 µM, 30.03 µM): 0.47%

Structure (SMILES): Cc1cnc2c(c1NCc1cccnc1)c(=O)n(C)c(=O)n2C
- Percent Effect (30 µM, 30.03 µM): -45.54%

Structure (SMILES): CCc1noc(CN2CCN(C(=O)C3CC3)CC2)n1
- Percent Effect (10 µM): -20.32%

Structure (SMILES): O=S(=O)(Cc1ccccc1)NCc1nnc2n1CCC2
- Percent Effect (30 µM, 30.03 µM): -38.65%

Structure (SMILES): CCS(=O)(=O)NCc1nc(C)cc(N2CCOCC2)n1
- Percent Effect (30 µM, 30.03 µM): -12.8%

Structure (SMILES): CCCS(=O)(=O)NCc1nc(C)cc(N2CCCC2)n1
- Percent Effect (30 µM, 30.03 µM): 60.24%

Structure (SMILES): CCS(=O)(=O)NCc1nc(C)cc(N2CCCC2)n1
- Percent Effect (30 µM, 30.03 µM): 4.691%

Structure (SMILES): Cc1cc(N2CCCC2)nc(CNS(=O)(=O)Cc2ccccc2)n1
- Percent Effect (30 µM, 30.03 µM): 99.66%

Structure (SMILES): CCS(=O)(=O)NCc1nc(C)cc(N2CCCCC2)n1
- Percent Effect (30 µM, 30.03 µM): -14.09%

Structure (SMILES): O=C1[C@H]2CC[C@H](CN(Cc3nnc(C4CC4)o3)C2)N1Cc1cscn1
- Percent Effect (30 µM, 30.03 µM): -30.68%

Structure (SMILES): CCN1CCOCC12CCN(C(=O)C1CCC1)CC2.O=C(O)C(F)(F)F
- Percent Effect (30.3 µM, […]): -58.96%

Structure (SMILES): Cc1ccc(F)cc1NS(=O)(=O)c1cc2c(c(C(=O)O)c1)OCCO2
- Percent Effect (30.3 µM, […]): -13.96%

Structure (SMILES): O=C(O)C(F)(F)F.O=C(c1ccco1)N1C[C@H]2CCCN(Cc3nccs3)[C@H]2C1
- Percent Effect (30 µM, 30.03 µM): 20.08%

Structure (SMILES): CC(=O)N1CCCC1c1cccc(Cc2ccc(F)cc2)n1 (stereo not drawn)
- Percent Effect (30 µM, 30.03 µM): 14.65%

Structure (SMILES): CN1CCCC1c1cccc(Cc2ccc(F)cc2)n1 (stereo not drawn)
- Percent Effect (30.3 µM, […]): 99.38%

Structure (SMILES): CC(=O)N1CCCC1c1cccc(NCc2ccccc2F)n1 (stereo not drawn)
- Percent Effect (30.3 µM, […]): -16.97%

Structure (SMILES): CN(C)C(=O)CCc1cncc(C2CCCN2Cc2ccccn2)n1 (stereo not drawn)
- Percent Effect (30.3 µM, […]): -6.842%

Structure (SMILES): CN1CCC(c2cccc(Cc3ccc(C(F)(F)F)cc3)n2)CC1
- Percent Effect (30.3 µM, […]): 100.8%

Structure (SMILES): CN1CCC(c2cccc(Cc3ccc(F)cc3)n2)CC1
- Percent Effect (30.3 µM, […]): 22.86%

Structure (SMILES): CC(=O)N1CCCC1c1cccc(Cc2ccccc2F)n1 (stereo not drawn)
- Percent Effect (30.3 µM, […]): 99.36%

Structure (SMILES): CN1CCC(c2cccc(Cc3ccccc3)n2)CC1
- Percent Effect (30.3 µM, […]): 2.73%

Structure (SMILES): CN(C)C(=O)CN1CCCC1c1cccc(Cc2ccccc2F)n1 (stereo not drawn)
- Percent Effect (30.3 µM, […]): 100.6%

Structure (SMILES): CC(=O)N1CCCC1c1cccc(Cc2ccccc2Cl)n1 (stereo not drawn)
- Percent Effect (30.3 µM, […]): 2.284%

Structure (SMILES): CN(C)C(=O)CN1CCC(c2cccc(Cc3ccc(F)cc3)n2)CC1
- Percent Effect (30.3 µM, […]): -2.775%

Structure (SMILES): COCC(=O)N1CCCC1c1cccc(Cc2ccccc2F)n1 (stereo not drawn)
- Percent Effect (30.3 µM, […]): -5.491%

Structure (SMILES): CN(C)c1nc(NCCCN2CCc3ccccc32)ncc1F
- Percent Effect (30 µM, 30.03 µM): -2.481%

Structure (SMILES): CC1CCN(c2ncc3c(n2)CN(Cc2cccc(F)c2)C3=O)CC1
- Percent Effect (30 µM, 30.03 µM): -36.51%

Structure (SMILES): Cl.c1cn(-c2cnc(C3CCCNC3)cn2)cn1 (stereo not drawn)
- Percent Effect (30.3 µM, […]): -22.3%

Structure (SMILES): Cc1ccnc(NC(=O)C2CCN(CCCn3ccnc3)CC2)c1
- Percent Effect (30 µM, 30.03 µM): -9.272%
